Experimental data: PubChem BioAssay
Activity calls are given as the source filed them. Unless noted, the rule behind the calls is not given here.

How the values were obtained:
[1] = test system: Wnt5a (protein binding on small-molecule microarray); assay: small molecules binding Wnt5a protein – biophysical, small-molecule microarray, 635/667 nm fluorescence, primary screen (AID 1142); details: 635 nm fluorescence, higher = more signal;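 note: fluorescence read at 667 nm with signal to noise per printed feature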
[2] = ATP-based viability of Huh7 replicon cells – cell-based, CellTiter-Glo luminescence, basal, 48 h, cytotoxicity control for HCV replication inhibitor project, primary screen (AID 1143); details: higher = more signal, called active from +8 up or from −8 down;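 note: Huh7 hepatoma cells carrying a hepatitis C replication reporter with no stimulus; test concentration not given here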
[3] = Pseudomonas biofilm growth suppression – PAO1 strain, BacTiter-Glo luminescence, LB-PBS, primary screen (AID 1144); details: P. aeruginosa PAO1 biofilm, 12 h, higher = more signal
[4] = basal CRE-LacZ reporter activity in PC12 – cell-based, unstimulated, primary screen (AID 1145); details: no forskolin, luminescence, 4.5 h, higher = more signal, called active from +8 up or from −8 down
[5] = forskolin-driven CRE-LacZ activity in PC12 – cell-based, CRE-LacZ reporter, forskolin-stimulated, primary screen (AID 1146); details: luminescence, 4.5 h, higher = more signal, called active from +8 up or from −8 down;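 note: PC12 cells with 6xCRE LacZ reporter stimulated by forskolin 10 µM; beta-galactosidase reporter signal reflecting CREB driven transcription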
[6] = molecular target: Streptavidin (Streptomyces avidinii) (UniProt P22629); assay: compounds binding control protein streptavidin – biophysical, small-molecule microarray, 635/667 nm fluorescence, artefact control for SMM compound annotation, primary screen (AID 1147); details: higher = more signal;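 note: signal reflects streptavidin binding to arrayed compounds as a control protein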
[7] = probe aInhba binding on compound microarray – biochemical, small-molecule microarray, 635/667 nm fluorescence, primary screen (AID 1148); details: higher = more signal;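 note: score merges 667nm spot fluorescence with signal-to-noise for antibody binding to printed compounds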
Torsin-1A (Homo sapiens) [8] = molecular target: Torsin-1A (Homo sapiens) (UniProt O14656); assay: TOR1A wild-type binding on microarray – cell lysate, small-molecule microarray, lysate, 635/667 nm, primary screen (AID 1149); details: COS7 hTOR1A-WT lysate, 635 nm fluorescence, higher = more signal
Torsin-1A (Homo sapiens) [9] = molecular target: Torsin-1A (Homo sapiens) (UniProt O14656); assay: torsin A mutant lysate binding on microarrays – cell lysate, small-molecule microarray, COS7 lysate, 635/667 nm fluorescence, primary screen (AID 1150); details: COS7 hTOR1A mutant lysate, 635 nm fluorescence, higher = more signal;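 note: score pools 667 nm emission and signal to noise measuring lysate protein binding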
[10] = test system: Sonic hedgehog protein (Shh); assay: Sonic hedgehog microarray binding compounds – biochemical, small-molecule microarray, 635/667 nm fluorescence, primary screen (AID 1151); details: 635 nm fluorescence, higher = more signal;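 note: Shh protein binding to compounds spotted on small-molecule microarray slides; score combines spot fluorescence intensity with signal-to-noise across triplicate slides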
[11] = optical density shifts of acrAB sulA E. coli – strain DRC41, OD650, 48 h, E. coli filamentation inducer project, primary screen (AID 1152); details: higher = more signal, called active from +8 up or from −8 down;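 note: E. coli MC1000 strain DRC41 lacking acrAB efflux pump and sulA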
[12] = probe aLefty1 binding on compound microarray – biochemical, small-molecule microarray, 635/667 nm fluorescence, primary screen (AID 1153); details: higher = more signal;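 note: score merges spot fluorescence with signal-to-noise ratio from the scanned slide images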
[13] = plasmodial surface anion channel blockers, osmotic lysis – cell-based, P. falciparum Indochina, OD700, 1 h, primary screen (AID 1154); details: P. falciparum Indochina infected RBC osmotic lysis, higher = more signal, called active from +8 up or from −8 down
[14] = plasmodial surface anion channel blockers, osmotic lysis – cell-based, P. falciparum Indochina, OD700, 2 h, primary screen (AID 1155);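 note: lysis reports solute entry through the parasite surface anion channel PSAC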; details: P. falciparum Indochina infected erythrocytes, higher = more signal, called active from +8 up or from −8 down
[15] = changes in parasitized red cell lysis, either direction – P. falciparum Indochina, OD700, 3 h, PSAC antagonist project, primary screen (AID 1156); details: P. falciparum-infected erythrocytes, osmotic lysis, higher = more signal, called active from +8 up or from −8 down
[16] = plasmodial surface anion channel blockers, osmotic lysis – cell-based, P. falciparum Indochina, OD700, 18 h, primary screen (AID 1157); details: P. falciparum Indochina infected erythrocytes, osmotic lysis OD700, 18 h; higher = more signal, called active from +8 up or from −8 down
[17] = S6 kinase pathway phospho-S6 level changes – cell-based, A549, cytoblot, luminescence, serum-stimulated, primary screen (AID 1158); details: 5 h, higher = more signal;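 note: serum-stimulated A549 lung adenocarcinoma cells; signal is phosphorylated S6 detected by cytoblot immunostaining with HRP secondary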
[18] = molecular target: NADPH oxidase 2 (Homo sapiens) (UniProt P04839); assay: compounds shifting NOX2 Amplex Red fluorescence – cell-based, HEK293-NOX2, PMA-stimulated, NOX inhibitor project, primary screen (AID 1159); details: 45 min, higher = more signal, called active from +8 up or from −8 down; note: test concentration not given here
[19] = molecular target: NADPH oxidase 4 (Homo sapiens) (UniProt Q9NPH5); assay: compounds shifting NOX4 Amplex Red fluorescence – cell-based, HEK293-NOX4, tetracycline-induced, NOX inhibitor project, primary screen (AID 1160); details: HEK293-NOX4, Amplex Red H2O2 fluorescence, 45 min; higher = more signal, called active from +8 up or from −8 down
[20] = molecular target: NADPH oxidase 5 (Homo sapiens) (UniProt Q96PH1); assay: compounds shifting NOX5 Amplex Red fluorescence – cell-based, HEK293-NOX5, NOX inhibitor project, primary screen (AID 1161); details: HEK293-NOX5, ionomycin, 45 min, higher = more signal
Chain of NADPH oxidase 5 (Homo sapiens) (Q96PH1 whole entry, looked up): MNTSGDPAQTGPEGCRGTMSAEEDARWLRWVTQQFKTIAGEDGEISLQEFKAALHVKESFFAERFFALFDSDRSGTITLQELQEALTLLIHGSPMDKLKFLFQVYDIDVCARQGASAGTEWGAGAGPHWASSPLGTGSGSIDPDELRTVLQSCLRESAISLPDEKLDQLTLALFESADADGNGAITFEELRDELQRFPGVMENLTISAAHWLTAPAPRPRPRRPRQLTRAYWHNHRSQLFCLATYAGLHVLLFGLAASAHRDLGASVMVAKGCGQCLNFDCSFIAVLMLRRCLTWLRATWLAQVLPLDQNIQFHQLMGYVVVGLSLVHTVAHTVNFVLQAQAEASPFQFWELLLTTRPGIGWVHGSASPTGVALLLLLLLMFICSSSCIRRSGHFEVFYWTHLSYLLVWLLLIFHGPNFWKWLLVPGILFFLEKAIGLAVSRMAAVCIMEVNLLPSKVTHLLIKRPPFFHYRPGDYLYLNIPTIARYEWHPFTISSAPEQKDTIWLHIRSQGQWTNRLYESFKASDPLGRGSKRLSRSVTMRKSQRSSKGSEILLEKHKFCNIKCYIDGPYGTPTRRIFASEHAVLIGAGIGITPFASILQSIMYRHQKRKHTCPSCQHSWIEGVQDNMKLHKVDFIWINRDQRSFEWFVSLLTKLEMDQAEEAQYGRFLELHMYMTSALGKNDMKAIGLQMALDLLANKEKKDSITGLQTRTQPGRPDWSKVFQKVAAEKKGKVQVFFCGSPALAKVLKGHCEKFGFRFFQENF

Chain of NADPH oxidase 2 (Homo sapiens) (P04839 whole entry, looked up): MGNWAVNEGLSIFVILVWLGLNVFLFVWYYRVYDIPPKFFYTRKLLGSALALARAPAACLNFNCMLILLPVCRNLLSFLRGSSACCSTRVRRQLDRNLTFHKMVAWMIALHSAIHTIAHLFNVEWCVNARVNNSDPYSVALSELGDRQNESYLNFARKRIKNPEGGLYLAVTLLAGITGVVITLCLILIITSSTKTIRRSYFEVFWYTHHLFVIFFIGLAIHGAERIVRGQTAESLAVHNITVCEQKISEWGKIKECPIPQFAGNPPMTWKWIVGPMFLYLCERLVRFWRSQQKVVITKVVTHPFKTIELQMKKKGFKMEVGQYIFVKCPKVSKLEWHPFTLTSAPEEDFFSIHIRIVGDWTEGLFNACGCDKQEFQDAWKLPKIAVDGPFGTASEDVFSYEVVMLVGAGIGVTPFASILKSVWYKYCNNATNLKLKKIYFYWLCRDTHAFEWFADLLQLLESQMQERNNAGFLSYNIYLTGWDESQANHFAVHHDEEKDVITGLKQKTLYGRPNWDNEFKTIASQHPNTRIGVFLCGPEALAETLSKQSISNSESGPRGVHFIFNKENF
Chain of Streptavidin (Streptomyces avidinii) (P22629 whole entry, looked up): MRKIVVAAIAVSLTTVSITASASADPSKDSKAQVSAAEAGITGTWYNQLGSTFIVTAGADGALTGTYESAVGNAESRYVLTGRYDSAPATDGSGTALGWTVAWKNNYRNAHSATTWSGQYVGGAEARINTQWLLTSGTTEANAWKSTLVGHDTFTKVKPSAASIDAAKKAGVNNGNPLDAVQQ
Chain of Torsin-1A (Homo sapiens) (O14656 whole entry, looked up): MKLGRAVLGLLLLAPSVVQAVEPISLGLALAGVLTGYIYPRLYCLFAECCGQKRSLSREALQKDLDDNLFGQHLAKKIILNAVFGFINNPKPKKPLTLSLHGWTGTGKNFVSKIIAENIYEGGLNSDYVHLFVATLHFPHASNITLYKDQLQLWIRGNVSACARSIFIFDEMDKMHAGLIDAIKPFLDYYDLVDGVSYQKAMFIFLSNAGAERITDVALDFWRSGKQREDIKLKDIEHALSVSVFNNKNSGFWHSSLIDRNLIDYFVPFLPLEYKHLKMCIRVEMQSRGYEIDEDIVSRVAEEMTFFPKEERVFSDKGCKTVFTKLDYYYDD
Chain of NADPH oxidase 4 (Homo sapiens) (Q9NPH5 whole entry, looked up): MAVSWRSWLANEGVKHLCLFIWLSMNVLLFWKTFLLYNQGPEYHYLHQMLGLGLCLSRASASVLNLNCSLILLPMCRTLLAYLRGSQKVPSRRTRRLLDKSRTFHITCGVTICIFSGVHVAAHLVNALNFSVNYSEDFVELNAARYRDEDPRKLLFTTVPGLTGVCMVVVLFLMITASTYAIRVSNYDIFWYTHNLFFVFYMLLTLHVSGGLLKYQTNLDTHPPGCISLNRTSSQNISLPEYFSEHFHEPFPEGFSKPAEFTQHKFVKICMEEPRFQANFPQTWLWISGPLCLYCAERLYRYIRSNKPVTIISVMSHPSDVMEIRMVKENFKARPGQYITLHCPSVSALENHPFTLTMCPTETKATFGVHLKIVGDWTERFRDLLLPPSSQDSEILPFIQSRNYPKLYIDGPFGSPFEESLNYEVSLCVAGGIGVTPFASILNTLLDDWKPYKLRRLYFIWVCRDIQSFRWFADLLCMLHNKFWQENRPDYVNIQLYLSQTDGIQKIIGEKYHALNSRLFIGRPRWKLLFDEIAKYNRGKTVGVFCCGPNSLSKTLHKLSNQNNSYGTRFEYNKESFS

SMILES	composite z-score [1]	z-score [2]	z-score [3]	z-score [4]	z-score [5]	composite z-score [6]	composite z-score [7]	composite z-score (Torsin-1A (Homo sapiens) [8])	composite z-score (Torsin-1A (Homo sapiens) [9])	composite z-score [10]	z-score [11]	composite z-score [12]	z-score [13]	z-score [14]	z-score [15]	z-score [16]	z-score [17]	z-score [18]	z-score [19]	z-score [20]
COc1cc(CO)cc(I)c1O[C@H]1C=C(C(=O)NCCO)C[C@@H](NCC2CCCCC2)[C@@H]1O	-0.042	-0.731 (inactive)	-0.893 (inactive)	-0.0534 (inactive)	-0.269 (inactive)	0.0581	0.0422	-0.549	-0.262	-0.397	2.19 (inactive)	-0.313	1.35 (inactive)	0.94 (inactive)	0.996 (inactive)	0.183 (inactive)	1.06	0.132 (inactive)	0.97 (inactive)	1.04
C[C@]1(C(=O)NCCN2CCOCC2)c2ccccc2C(=O)N(Cc2cc(F)cc(C(F)(F)F)c2)[C@H]1c1ccc(CO)cc1	-0.187	-1.39 (inactive)	-1.32 (inactive)	-0.385 (inactive)	-0.909 (inactive)	0.0519	0.027	1.82	1.84	1.86	1.28 (inactive)	0.0892	5.73 (inactive)	0.651 (inactive)	1.24 (inactive)	0.28 (inactive)	0.523	0.51 (inactive)	0.798 (inactive)	-0.291
C=C(C(=O)CC[C@@H](OC(=O)c1ccccc1-c1ccccc1C(=O)O)c1ccccc1OCCO)C(C)C	0.618	0.182 (inactive)	-0.695 (inactive)	3.64 (inactive)	3.34 (inactive)	-0.344	-0.0529	0.908	0.663	2.3	0.0884 (inactive)	0.15	4.57 (inactive)	0.769 (inactive)	1.56 (inactive)	0.232 (inactive)	0.689	-0.518 (inactive)	-0.798 (inactive)	-1.48
O=c1cccc(-c2ccc(F)cc2)o1	0.0405	0.0779 (inactive)	-0.291 (inactive)	-0.433 (inactive)	1.01 (inactive)	0.386	0.179	0.309	0.0586	0.559	-0.527 (inactive)	0.0367	1.74 (inactive)	0.624 (inactive)	-0.099 (inactive)	0.832 (inactive)	-0.387	0.227 (inactive)	-1.19 (inactive)	-0.184
C=CCNC(=O)[C@H]1[C@@H]2C(=O)O[C@@H](c3ccccc3)[C@@H](c3ccccc3)N2[C@@H](c2ccc(O)cc2)[C@]12C(=O)N(C(=O)OCCOC)c1ccc(C#CCC(C(=O)OC)C(=O)OC)cc12	0.027	-2.96 (inactive)	0.102 (inactive)	0.0653 (inactive)	0.141 (inactive)	0.663	-0.0221	0.757	0.283	1.75	-0.275 (inactive)	0.139	5.56 (inactive)	1.27 (inactive)	-4.17 (inactive)	0.516 (inactive)	-0.016	1.95 (inactive)	1.14 (inactive)	1.52
[N-]=[N+]=NCc1ccccc1[C@H]1OC(c2ccc(OCCCO)cc2)=N[C@@]1(CCS(=O)(=O)c1ccccc1)C(=O)NCc1ccccc1	0.486	-1.14 (inactive)	0.318 (inactive)	0.549 (inactive)	-0.0054 (inactive)	1.25	0.282	0.61	0.563	-0.081	1.14 (inactive)	-0.271	25 (active)	8.39 (active)	1.49 (inactive)	1.38 (inactive)	0.127	2.27 (inactive)	0.837 (inactive)	-0.887
C=C/C=C/[C@@H]1C(=C)CN([C@@H](Cc2ccccc2)C(=O)OC)[C@H]1[C@@H](O)Cc1ccccc1	-0.0425	-0.342 (inactive)	-0.428 (inactive)	3.38 (inactive)	2.05 (inactive)	0.185	-0.0418	0.218	0.795	0.949	0.834 (inactive)	-0.0601	0.743 (inactive)	0.362 (inactive)	-0.41 (inactive)	0.109 (inactive)	0.294	0.0619 (inactive)	-0.199 (inactive)	0.568
C=C[C@@H](OC)[C@H](OC(=O)Nc1ccc(SC)cc1)c1ccc(OCCO)cc1	0.502	-2.53 (inactive)	-0.918 (inactive)	9.77 (active)	0.136 (inactive)	0.22	-0.071	0.615	0.8	1.2	-3.28 (inactive)	0.137	26.7 (active)	16.4 (active)	2.11 (inactive)	1.78 (inactive)	0.285	0.403 (inactive)	0.357 (inactive)	0.00434
CN1C(=O)[C@@H]2[C@@H](CC(COc3ccccc3)=C([C@H](O)CCc3ccccc3)[C@@H]2CO)C1=O	-0.0336	-1.03 (inactive)	0.272 (inactive)	1.67 (inactive)	-1.18 (inactive)	-0.448	-0.128	0.762	0.0706	0.497	2.03 (inactive)	-0.328	29.5 (active)	21.6 (active)	-0.0433 (inactive)	1.43 (inactive)	0.867	-0.561 (inactive)	0.867 (inactive)	0.199
